In one test the target is Albumin (Bos taurus) (UniProt P02769). Put plainly: bovine serum albumin binders on microarray, profiling panel, artefact control for SMM control protein annotation, biochemical, small-molecule microarray, Alexa647 label, 635/667 nm fluorescence (AID 1118).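 Also: score merges 667 nm emission intensity and signal-to-noise per printed compound spot.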 The following applies: BSA-A647 binding, fluorescence 635 nm, higher = more signal.
Test [1] can be described thus: small-molecule microarray binders of probe aXIP, primary screen, biochemical, NeuroSMM set, 635/667 nm fluorescence (AID 1119).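 Also: probe is the protein aXip251-270 applied at 1 µg/mL to compound-printed slides; binding of probe to printed compounds measured as 667 nm fluorescence plus signal to noise.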 The conditions noted are these: higher = more signal, called active from +8 up or from −8 down.
Test [2] in a line: small-molecule binders of probe aNOTCH3, primary screen, biochemical, small-molecule microarray, 635/667 nm fluorescence (AID 1120).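 Also: probe is a biotin-tagged antibody raised against NOTCH3 rather than NOTCH3 protein; score merges spot fluorescence near 667 nm with spot signal to noise.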 The following applies: higher = more signal.
Test [3] in a line: small-molecule binders of probe aNOTCH2, primary screen, biochemical, small-molecule microarray, 635/667 nm fluorescence (AID 1121).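 Also: score merges feature fluorescence read at 667 nm with its signal to noise.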 The following applies: higher = more signal.
In test [4] the target is Carbonic anhydrase 2 (Homo sapiens) (UniProt P00918). Put plainly: CAII small-molecule binders, profiling panel, biochemical, small-molecule microarray, Alexa647-labelled CAII (AID 1122). The following applies: CAII-A647 binding fluorescence, higher = more signal.
Test [5] in a line: COS7 lysate on small-molecule microarray, probe aHis, 635 nm (AID 1123).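 Also: z-score combines 667nm fluorescence intensity with signal-to-noise per printed compound spot.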 The following applies: COS7 cell lysate, fluorescence, higher = more signal.
A short description of test [6]: compound binding in COS7 lysate, probe aLAP1, primary screen, cell lysate, small-molecule microarray (AID 1124).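 Also: lysate comes from COS7 cells expressing LAP1 and is applied at 0.3 µg/mL; score merges spot fluorescence near 667 nm with signal-to-noise over triplicate slides.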 The following applies: probe aLAP1, fluorescence, higher = more signal.
In a further test the test system is Sam68 (KHDRBS1). Put plainly: Sam68 small-molecule binders, primary screen, biochemical, small-molecule microarray, 635 nm fluorescence (AID 1125).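 Also: score merges 667 nm channel intensity with signal to noise over triplicate slides.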 The following applies: small-molecule microarray binding, higher = more signal.
Test [7] has as its system Chordin-like protein 2 (CHRDL2). Put plainly: CHRDL2 small-molecule binders, primary screen, biochemical, small-molecule microarray, 635 nm fluorescence (AID 1126).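 Also: printed compound slides probed with Chrdl2 protein at 4 µg/mL for 1 h at 4 C; score merges 667 nm emission intensity with signal to noise over three replicate slides.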 The conditions noted are these: small-molecule microarray binding, fluorescence 635 nm; higher = more signal.
In test [8] the target is Concanavalin-A (Canavalia ensiformis) (UniProt P02866). Put plainly: ConA small-molecule binders, primary screen, artefact control for SMM control protein annotation, biochemical, small-molecule microarray, Alexa647 label, 635 nm (AID 1127).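 Also: z combines 667 nm emission intensity with signal-to-noise across three replicate slides.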 The following applies: ConA-A647 binding fluorescence, higher = more signal.
Sequence of Concanavalin-A (Canavalia ensiformis) (P02866 whole entry, looked up): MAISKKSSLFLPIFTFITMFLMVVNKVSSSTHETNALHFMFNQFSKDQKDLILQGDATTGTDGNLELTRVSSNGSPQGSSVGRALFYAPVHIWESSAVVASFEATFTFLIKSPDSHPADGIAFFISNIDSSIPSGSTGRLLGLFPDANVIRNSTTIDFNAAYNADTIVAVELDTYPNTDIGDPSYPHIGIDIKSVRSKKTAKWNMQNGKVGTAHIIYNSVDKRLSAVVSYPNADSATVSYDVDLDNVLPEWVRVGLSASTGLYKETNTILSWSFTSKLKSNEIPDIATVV
The nature of test [9]: anti-His antibody binders, primary screen, artefact control for SMM control protein annotation, biochemical, small-molecule microarray, 635 nm fluorescence (AID 1128).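 Also: score merges feature fluorescence with signal-to-noise for each printed compound spot.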 The conditions noted are these: anti-His Alexa647 antibody binding, higher = more signal.
The subject of test [10] is Human papillomavirus type 1a E7 protein (residues 1-88). Put plainly: HPV1a E7 small-molecule binders, primary screen, biochemical, small-molecule microarray, residues 1-88, 635 nm (AID 1129). The following applies: small-molecule microarray binding, fluorescence 635 nm; higher = more signal.
Test [11] addresses Focal adhesion kinase 1 (Homo sapiens) (UniProt Q05397). Put plainly: small-molecule microarray binders of FAK, primary screen, biochemical, 635/667 nm fluorescence, BSA, DTT (AID 1130).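 Also: composite of spot emission at 667 nm and signal to noise over triplicate slides.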 The following applies: PTK2 binding, 635 nm fluorescence, higher = more signal.
The subject of test [12] is Fibrinogen (Alexa647-labelled). Put plainly: fibrinogen binders on compound microarrays, profiling panel, artefact control for SMM control-protein annotation, biochemical, small-molecule microarray, 635/667 nm fluorescence (AID 1131).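 Also: z-score merges 667 nm fluorescence with per-spot signal-to-noise over triplicate slides.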 The conditions noted are these: fibrinogen-A647 binding fluorescence, higher = more signal.
In test [13] the target is Follistatin (Homo sapiens) (UniProt P19883). Put plainly: follistatin binders on small-molecule microarrays, primary screen, biochemical, small-molecule microarray, 635/667 nm fluorescence (AID 1132). The conditions noted are these: FST binding, 635 nm fluorescence, higher = more signal.
Sequence of Follistatin (Homo sapiens) (P19883 whole entry, looked up): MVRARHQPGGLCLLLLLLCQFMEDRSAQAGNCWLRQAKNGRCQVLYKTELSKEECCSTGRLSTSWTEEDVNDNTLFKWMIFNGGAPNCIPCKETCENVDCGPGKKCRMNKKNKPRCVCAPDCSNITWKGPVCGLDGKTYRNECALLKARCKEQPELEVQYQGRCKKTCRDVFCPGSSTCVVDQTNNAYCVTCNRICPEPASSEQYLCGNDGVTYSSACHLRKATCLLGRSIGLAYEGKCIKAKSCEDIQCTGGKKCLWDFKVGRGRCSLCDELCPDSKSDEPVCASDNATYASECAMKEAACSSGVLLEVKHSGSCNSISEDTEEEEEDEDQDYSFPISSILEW
For test [14], the target named is Fibroblast growth factor 2 (Homo sapiens) (UniProt P09038). Put plainly: FGF2 binders on small-molecule microarrays, primary screen, biochemical, small-molecule microarray, 635/667 nm fluorescence (AID 1133). The following applies: small-molecule microarray binding, FGF2, fluorescence 635/667; higher = more signal.
Sequence of Fibroblast growth factor 2 (Homo sapiens) (P09038 whole entry, looked up): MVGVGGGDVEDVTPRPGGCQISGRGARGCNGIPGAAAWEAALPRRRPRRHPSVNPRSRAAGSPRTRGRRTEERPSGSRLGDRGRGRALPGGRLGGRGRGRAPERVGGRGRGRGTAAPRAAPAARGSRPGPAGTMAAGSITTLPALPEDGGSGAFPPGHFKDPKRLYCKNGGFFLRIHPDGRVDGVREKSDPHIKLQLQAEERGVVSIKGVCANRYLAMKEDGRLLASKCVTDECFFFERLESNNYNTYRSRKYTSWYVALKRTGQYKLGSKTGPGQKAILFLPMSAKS
Test [15] in a line: mitochondrial membrane potential change in A549 cells, profiling panel, cell-based, JC-1 fluorescence, basal, 24 h, 100 nL (AID 1138).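 Also: A549 lung adenocarcinoma cells under basal conditions with no added stimulus; test concentration not given here.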 The conditions noted are these: higher = more signal.
A further test deals with Lefty1. Put plainly: Lefty1 binders on small-molecule microarrays, primary screen, biochemical, small-molecule microarray, 635/667 nm fluorescence (AID 1139). The following applies: small-molecule microarray binding, fluorescence 635/667; higher = more signal.
Test [16] relates to wheat germ agglutinin (Triticum aestivum), Alexa647-labelled. Put plainly: wheat germ agglutinin binders on compound microarrays, profiling panel, artefact control for SMM control-protein annotation, biochemical, small-molecule microarray, 635/667 nm fluorescence (AID 1140).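 Also: score merges 667 nm feature emission with signal to noise over triplicate slides.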 The following applies: WGA-A647 binding, 635 nm fluorescence, higher = more signal.
The target of test [17] is Luciferin 4-monooxygenase (Photinus pyralis) (UniProt P08659). Put plainly: firefly luciferase enzyme inhibitors, primary screen, biochemical, luminescence, purified enzyme, 2006 set (AID 1141).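 Also: cell-free assay with purified firefly luciferase at 100 ng per well in PBS; test concentration not given here.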 The following applies: SteadyGlo luminescence, 30 min, higher = more signal, called active from +8 up or from −8 down.
Sequence of Luciferin 4-monooxygenase (Photinus pyralis) (P08659 whole entry, looked up): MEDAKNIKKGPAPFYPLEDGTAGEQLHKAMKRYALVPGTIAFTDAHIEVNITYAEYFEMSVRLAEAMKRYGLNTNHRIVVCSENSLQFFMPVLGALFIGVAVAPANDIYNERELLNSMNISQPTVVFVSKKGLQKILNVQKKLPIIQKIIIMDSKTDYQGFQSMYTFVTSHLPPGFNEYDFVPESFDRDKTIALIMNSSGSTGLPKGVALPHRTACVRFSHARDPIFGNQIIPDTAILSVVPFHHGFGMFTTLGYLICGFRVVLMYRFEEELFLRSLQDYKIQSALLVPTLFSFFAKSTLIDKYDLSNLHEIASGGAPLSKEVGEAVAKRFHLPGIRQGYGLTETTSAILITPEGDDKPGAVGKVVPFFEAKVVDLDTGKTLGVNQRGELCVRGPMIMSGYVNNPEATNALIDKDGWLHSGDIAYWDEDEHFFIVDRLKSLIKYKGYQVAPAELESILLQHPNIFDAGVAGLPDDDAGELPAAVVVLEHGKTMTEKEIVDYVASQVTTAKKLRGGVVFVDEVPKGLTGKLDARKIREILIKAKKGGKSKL

The values below come from PubChem BioAssay.

Activity calls are given as the source filed them.

Sequence of Focal adhesion kinase 1 (Homo sapiens) (Q05397 whole entry, looked up): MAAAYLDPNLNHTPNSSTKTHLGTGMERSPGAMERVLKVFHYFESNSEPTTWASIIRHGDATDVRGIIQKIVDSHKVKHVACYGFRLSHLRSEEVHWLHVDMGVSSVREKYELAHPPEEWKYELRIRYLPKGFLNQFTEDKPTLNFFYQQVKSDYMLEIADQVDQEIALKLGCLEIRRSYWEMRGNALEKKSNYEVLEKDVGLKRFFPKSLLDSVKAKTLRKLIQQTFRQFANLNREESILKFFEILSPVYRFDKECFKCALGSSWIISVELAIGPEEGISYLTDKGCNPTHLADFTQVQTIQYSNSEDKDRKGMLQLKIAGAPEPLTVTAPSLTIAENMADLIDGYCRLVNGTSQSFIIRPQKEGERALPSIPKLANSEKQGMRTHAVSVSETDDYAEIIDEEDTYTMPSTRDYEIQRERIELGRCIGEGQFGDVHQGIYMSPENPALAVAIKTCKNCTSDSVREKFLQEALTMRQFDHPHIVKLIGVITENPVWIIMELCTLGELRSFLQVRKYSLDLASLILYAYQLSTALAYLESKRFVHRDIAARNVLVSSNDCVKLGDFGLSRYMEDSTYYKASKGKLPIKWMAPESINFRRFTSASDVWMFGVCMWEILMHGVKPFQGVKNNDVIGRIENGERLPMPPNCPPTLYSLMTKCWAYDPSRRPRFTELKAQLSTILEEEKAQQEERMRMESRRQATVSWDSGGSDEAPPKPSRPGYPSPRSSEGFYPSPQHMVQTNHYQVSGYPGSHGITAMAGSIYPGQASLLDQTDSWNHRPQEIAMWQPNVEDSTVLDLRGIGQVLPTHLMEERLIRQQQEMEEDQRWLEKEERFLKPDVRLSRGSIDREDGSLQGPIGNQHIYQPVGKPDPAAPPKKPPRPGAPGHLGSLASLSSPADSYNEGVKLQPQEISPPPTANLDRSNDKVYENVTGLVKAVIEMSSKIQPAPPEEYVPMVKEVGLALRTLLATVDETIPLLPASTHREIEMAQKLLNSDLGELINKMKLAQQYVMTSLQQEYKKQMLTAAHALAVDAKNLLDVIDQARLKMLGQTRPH
Sequence of Albumin (Bos taurus) (P02769 whole entry, looked up): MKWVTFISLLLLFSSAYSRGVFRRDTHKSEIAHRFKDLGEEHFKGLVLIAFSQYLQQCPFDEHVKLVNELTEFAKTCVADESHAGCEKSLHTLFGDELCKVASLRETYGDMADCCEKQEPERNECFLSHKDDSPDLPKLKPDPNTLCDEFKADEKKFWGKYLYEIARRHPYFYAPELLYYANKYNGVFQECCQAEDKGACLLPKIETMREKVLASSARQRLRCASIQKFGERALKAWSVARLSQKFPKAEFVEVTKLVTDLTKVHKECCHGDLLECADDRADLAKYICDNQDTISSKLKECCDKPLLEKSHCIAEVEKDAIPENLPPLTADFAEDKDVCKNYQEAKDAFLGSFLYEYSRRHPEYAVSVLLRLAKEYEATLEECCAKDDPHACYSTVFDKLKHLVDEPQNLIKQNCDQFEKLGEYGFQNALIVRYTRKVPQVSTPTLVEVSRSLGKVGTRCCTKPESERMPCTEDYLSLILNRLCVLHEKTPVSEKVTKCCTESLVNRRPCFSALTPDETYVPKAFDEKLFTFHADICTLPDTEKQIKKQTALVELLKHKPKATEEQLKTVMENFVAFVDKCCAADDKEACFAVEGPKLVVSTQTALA

For `COCCOC(=O)N1C(=O)[C@@]2(c3cc(C#CC4(O)CCCCCC4)ccc31)[C@H](C(=O)Nc1nc3ccccc3s1)[C@H]1C(=O)O[C@H](c3ccccc3)[C@H](c3ccccc3)N1[C@@H]2c1ccc(OCCO)cc1`, the composite z-score in the test with Albumin (Bos taurus) was 0.345; in test [2], 0.246; in [3] it was -0.0009; in test [4] it was 0.503; in [5] it was 0.541; in test [6] it was 0.324. Besides, the composite z-score was 1.3 in the test with Sam68 (KHDRBS1); 0.637 in test [7]; 1.1 in test [8]; 0.553 in test [9]; 1.16 in [10]; -0.0405 in [11]. The composite z-score in [12] stood at 0.801; in test [13], 1.12; in test [14], 1.58; in the test on Lefty1 it was 1.22; in test [16], 0.924. The composite Z-score in test [1] was -0.245 (inactive). Besides, the z-score is -2.51 in test [15] and -3.29 (inactive) in test [17].
As to `COCCCNC(=O)[C@@]1(Cc2ccccc2)N=C(c2ccc(OCCCO)cc2)O[C@H]1c1ccccc1CN=[N+]=[N-]`, the composite z-score with Albumin (Bos taurus) came out at 0.884; in test [2], 0.217; in test [3], 0.253; in test [4], 0.752; in test [5] it was 2.78; in [6] it was 0.982. Besides, the composite z-score is 1.32 with Sam68 (KHDRBS1); -1.1 in test [7]; 1.12 in [8]; 2.82 in test [9]; 1.17 in test [10]; 0.944 in test [11]. In addition, the composite z-score in [12] was determined as 0.913; in [13] it was 1.3; in [14], 0.122; in the test with Lefty1, 0.872; in test [16], 1.18. In test [1], the composite Z-score is 0.294 (inactive). For the same molecule, the z-score is 1.99 in test [15] and -0.781 (inactive) in test [17].
Turning to `O=C1N(CCS(=O)(=O)c2ccccc2)c2ccccc2[C@@H]2OC(c3ccc(OCCCO)cc3)=N[C@]12Cc1ccccc1`, the composite z-score was 0.484 with Albumin (Bos taurus); 0.126 in test [2]; -0.0244 in test [3]; 0.391 in test [4]; 0.898 in test [5]; 0.474 in test [6]. Further, the composite z-score was 1.3 in the test on Sam68 (KHDRBS1); 0.837 in test [7]; 1.12 in [8]; 1.65 in test [9]; 1.19 in [10]; 1.05 in [11]. The composite z-score in test [12] stood at 0.959; in test [13], 1.43; in [14], 1.71; in the test with Lefty1, 1.18; in test [16] it was 0.668. Moreover, the composite Z-score in test [1] is -0.209 (inactive). The z-score in [15] was 2.29; in [17], -11.5 (active).
For the molecule `O=C(CS)NCCCCCNC(=O)[C@H]1C[C@H]2C(=O)NCC(=O)N2[C@H]1c1ccc(O)cc1`, the composite z-score is -0.366 with Albumin (Bos taurus); -0.372 in test [2]; -0.185 in test [3]; 0.281 in test [4]; -0.29 in test [5]; -0.474 in [6]. The composite z-score in the test on Sam68 (KHDRBS1) is -1.3; in test [7], -0.559; in test [8], -0.0836; in test [9] it was -0.0453; in [10] it was -1.16; in [11], -0.437. Moreover, the composite z-score in test [12] was -3.23; in [13], -0.0739; in [14], 0.258; with Lefty1, 0.0911; in test [16] it was -0.125. Moreover, in test [1], the composite Z-score is 0.161 (inactive). For the same molecule, the z-score in test [15] was -0.0966; in [17], 0.612 (inactive).
Take `COCCCNC(=O)[C@@H]1c2ccccc2C(=O)N(Cc2ccccc2)[C@H]1c1ccc(CO)cc1`: the composite z-score with Albumin (Bos taurus) worked out at 0.405; in test [2] it was 0.235; in [3] it was 0.13; in [4], 0.787; in test [5], 1.48; in [6], 1.1. Further, the composite z-score in the test on Sam68 (KHDRBS1) is 0.814; in test [7], 0.634; in test [8], 0.458; in [9], 1.67; in test [10], 1.01; in test [11], -0.174. In addition, the composite z-score in test [12] is 0.185; in test [13] it was 0.928; in test [14], 0.594; in the test on Lefty1, 0.206; in [16] it was 0.31. The composite Z-score in test [1] was 0.59 (inactive). Also, the z-score is 1.29 in [15] and 0.519 (inactive) in test [17].
